For 6 molecules, composite z-score and z-score results are on record in PubChem BioAssay.

“And” between values parts separate entries of the source, which are not always exact repeats. Equal entries are not always repeated. The source made the active and inactive calls.

The test system of assay [1] is Plasmodium falciparum Sir2 (PF13_0152, Sir2A). Nature of the assay: Plasmodium falciparum Sir2A binding compounds – biochemical, small-molecule microarray, 635 nm fluorescence, primary screen (AID 1098).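 Note: score merges spot fluorescence intensity with its signal-to-noise ratio.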 The settings on record: fluorescence 635 nm, higher = more signal.
The nature of assay [2]: probe aDKK1 binding to arrayed compounds – biochemical, biotinylated probe, 635/667 nm fluorescence, primary screen (AID 1099).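 Note: score merges 667nm spot fluorescence with signal to noise across triplicate slides.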 As to conditions: small-molecule microarray, higher = more signal.
A short description of assay [3]: probe aCHRDL2 binding to arrayed compounds – biochemical, biotinylated probe, 635/667 nm fluorescence, primary screen (AID 1100). As to conditions: small-molecule microarray, higher = more signal.
A short description of assay [4]: change in splice reporter luminescence, either direction, cell-based, HEK293, spliceosome inhibition project, primary screen (AID 1101).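 Note: HEK293 cells carrying a splicing-competent luciferase reporter gene; test concentration not given here.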 The settings on record: HEK293 splicing luciferase reporter, 24 h, higher = more signal, called active from +8 up or from −8 down.
In assay [5] the target is Fibroblast growth factor 10 (Homo sapiens) (UniProt O15520). Nature of the assay: compounds binding fibroblast growth factor 10 – biochemical, small-molecule microarray, 635 nm fluorescence, primary screen (AID 1102). As to conditions: FGF10 binding, fluorescence 635 nm, higher = more signal.
Assay [6] deals with glycogen synthase kinase-3 (GSK3A per assay name; protocol says GSK3B). Nature of the assay: compounds binding glycogen synthase kinase-3 – biochemical, small-molecule microarray, 635 nm fluorescence, GSK3A, primary screen (AID 1103). Note: the record names both GSK3A and GSK3B. The settings on record: fluorescence 635 nm, higher = more signal.
Assay [7] addresses Epidermal growth factor receptor (Homo sapiens) (UniProt P00533). The experiment in a line: compounds binding epidermal growth factor receptor – biochemical, small-molecule microarray, 635 nm fluorescence, primary screen (AID 1104).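 Note: score merges 667 nm emission intensity with spot signal to noise over triplicate slides.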 The settings on record: EGFR binding, higher = more signal.
Assay [8] concerns the target Follistatin-related protein 3 (Homo sapiens) (UniProt O95633). Nature of the assay: compounds binding follistatin-related protein 3 – biochemical, small-molecule microarray, 635 nm fluorescence, primary screen (AID 1105).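 Note: score merges emission near 667 nm and signal to noise per printed spot across three slides.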 The settings on record: FSTL3 binding, higher = more signal.
Assay [9] deals with Dickkopf-related protein 1 (Homo sapiens) (UniProt O94907). Nature of the assay: small molecules binding DKK1 protein – biochemical, small-molecule microarray, 635 nm fluorescence scan, primary screen (AID 1106).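 Note: score merges emission near 667 nm with signal to noise over three replicate slides.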 As to conditions: higher = more signal.
Assay [10] has as its system Inhibin beta A chain (activin A). Nature of the assay: small molecules binding activin A – biochemical, small-molecule microarray, 635 nm fluorescence scan, primary screen (AID 1107).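 Note: mouse activin A protein probed at 4.33 µg/mL on printed slides; score merges bound-protein fluorescence near 667 nm with spot signal-to-noise.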 As to conditions: INHBA, higher = more signal.
The test system of assay [11] is Human papillomavirus type 1a protein E7 (residues 44-93). Nature of the assay: small molecules binding HPV E7 44-93 – biochemical, small-molecule microarray, residues 44-93, 635 nm fluorescence, primary screen (AID 1108).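 Note: E7 fragment applied at 1 µg/mL in TBST for 1 h at 4 C; score combines spot fluorescence with its signal to noise ratio.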 The settings on record: fluorescence 635 nm, higher = more signal.
Assay [12] is described as follows: hepatitis C replication reporter changes, two-sided – Huh7 cells, luciferase reporter, HCV replication inhibitor project, primary screen (AID 1109).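 Note: huh7 hepatoma cells harbouring a luciferase neomycin HCV replicon reporter; luciferase luminescence as measure of HCV replicon replication; test concentration not given here.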 The settings on record: Huh7 HCV replicon luciferase reporter, 48 h; higher = more signal. On the technique in general: A reporter such as luciferase makes a cellular process visible.
The target in assay [13] is Left-right determination factor 2 (Homo sapiens) (UniProt O00292). The experiment in a line: small molecules binding LEFTY2 protein – biochemical, small-molecule microarray, 635 nm fluorescence scan, primary screen (AID 1110). As to conditions: higher = more signal.
Assay [14] deals with Calmodulin-1 (Homo sapiens) (UniProt P0DP23). The experiment in a line: small molecules binding calmodulin-1 with EGTA – biochemical, small-molecule microarray, Cy5-labelled CALM1, profiling panel (AID 1111).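 Note: labelled calmodulin applied in Tris saline Tween buffer holding calcium plus EGTA and DTT.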 The settings on record: Cy5-CALM1 binding fluorescence, higher = more signal.
For assay [15] the target is unchanged. The experiment in a line: small molecules binding Ca-loaded calmodulin-1 – biochemical, small-molecule microarray, Cy5-labelled CALM1, plus calcium, artefact control for SMM control-protein annotation, profiling panel (AID 1112).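 Note: score merges spot fluorescence with signal to noise from triplicate slides.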 As to conditions: Cy5-CALM1 binding fluorescence, higher = more signal.
Assay [16] in a line: probe aWnt5a binding to arrayed compounds – biochemical, biotinylated probe, 635/667 nm fluorescence, primary screen (AID 1113).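 Note: score merges 667 nm fluorescence intensity with signal-to-noise per printed feature.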 The settings on record: small-molecule microarray, higher = more signal.
A short description of assay [17]: probe aShh binding to arrayed compounds – biochemical, biotinylated probe, 635/667 nm fluorescence, primary screen (AID 1114).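 Note: probe is biotin-labelled aShh protein from a stem cell growth factor screen; measures binding of labelled protein to compounds printed on the slide; score merges feature fluorescence at 667 nm with signal-to-noise.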 As to conditions: small-molecule microarray, higher = more signal.
The nature of assay [18]: probe aNog binding to arrayed compounds – biochemical, biotinylated probe, 635/667 nm fluorescence, primary screen (AID 1115).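 Note: probe is biotinylated aNog protein used at 0.15 µg/mL for 1 h at 4 C; z-score combines 667 nm fluorescence of each spot with its signal to noise.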 As to conditions: small-molecule microarray, higher = more signal.
Assay [19] concerns the target Torsin-1A-interacting protein 1 (Homo sapiens) (UniProt Q5JTV8). Nature of the assay: compound microarray binding of lysate hLAP1 – cell lysate, small-molecule microarray, COS7 lysate, 635/667 nm fluorescence, primary screen (AID 1116). As to conditions: 635 nm fluorescence, higher = more signal.
The target of assay [20] is Alpha-bungarotoxin (Bungarus multicinctus) (UniProt P60615). Nature of the assay: compounds binding labelled alpha-BTX control protein – biochemical, small-molecule microarray, Alexa647 label, 635/667 nm fluorescence, artefact control for SMM control protein annotation, profiling panel (AID 1117). The settings on record: alpha-BTX-A647 binding fluorescence, higher = more signal.
Alpha-bungarotoxin (Bungarus multicinctus), sequence (P60615 whole entry, looked up): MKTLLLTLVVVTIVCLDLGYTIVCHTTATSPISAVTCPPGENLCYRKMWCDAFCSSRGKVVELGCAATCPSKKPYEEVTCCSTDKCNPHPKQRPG

Torsin-1A-interacting protein 1 (Homo sapiens), sequence (Q5JTV8 whole entry, looked up): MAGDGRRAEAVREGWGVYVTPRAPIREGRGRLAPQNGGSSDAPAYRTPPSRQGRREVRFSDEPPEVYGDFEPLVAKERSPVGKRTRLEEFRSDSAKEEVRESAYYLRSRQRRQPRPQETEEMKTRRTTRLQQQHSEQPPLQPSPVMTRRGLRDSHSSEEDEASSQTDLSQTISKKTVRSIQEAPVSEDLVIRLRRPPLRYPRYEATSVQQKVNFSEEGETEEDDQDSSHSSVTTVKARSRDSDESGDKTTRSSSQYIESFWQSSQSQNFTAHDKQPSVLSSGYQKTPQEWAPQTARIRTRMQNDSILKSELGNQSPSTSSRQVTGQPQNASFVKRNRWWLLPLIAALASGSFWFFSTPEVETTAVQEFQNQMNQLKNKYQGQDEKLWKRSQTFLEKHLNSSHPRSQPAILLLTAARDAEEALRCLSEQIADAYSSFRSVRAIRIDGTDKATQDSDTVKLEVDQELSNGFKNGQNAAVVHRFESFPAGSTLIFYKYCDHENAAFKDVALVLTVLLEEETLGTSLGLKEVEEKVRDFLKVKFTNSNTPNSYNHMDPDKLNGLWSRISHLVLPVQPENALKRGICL
Dickkopf-related protein 1 (Homo sapiens), sequence (O94907 whole entry, looked up): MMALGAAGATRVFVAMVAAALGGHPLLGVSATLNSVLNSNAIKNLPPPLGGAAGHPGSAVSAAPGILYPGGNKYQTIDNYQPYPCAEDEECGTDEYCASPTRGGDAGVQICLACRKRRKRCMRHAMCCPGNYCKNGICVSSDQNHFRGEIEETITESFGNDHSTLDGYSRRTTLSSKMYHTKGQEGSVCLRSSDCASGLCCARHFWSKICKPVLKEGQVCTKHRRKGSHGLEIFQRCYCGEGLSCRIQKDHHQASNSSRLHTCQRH
Fibroblast growth factor 10 (Homo sapiens), sequence (O15520 whole entry, looked up): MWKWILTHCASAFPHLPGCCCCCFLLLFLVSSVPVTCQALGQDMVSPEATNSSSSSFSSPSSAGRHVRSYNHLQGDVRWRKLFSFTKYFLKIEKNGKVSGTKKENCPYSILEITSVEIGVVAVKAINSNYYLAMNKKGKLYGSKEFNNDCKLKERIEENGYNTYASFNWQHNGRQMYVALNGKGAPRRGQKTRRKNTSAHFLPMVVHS
Epidermal growth factor receptor (Homo sapiens), sequence (P00533 whole entry, looked up): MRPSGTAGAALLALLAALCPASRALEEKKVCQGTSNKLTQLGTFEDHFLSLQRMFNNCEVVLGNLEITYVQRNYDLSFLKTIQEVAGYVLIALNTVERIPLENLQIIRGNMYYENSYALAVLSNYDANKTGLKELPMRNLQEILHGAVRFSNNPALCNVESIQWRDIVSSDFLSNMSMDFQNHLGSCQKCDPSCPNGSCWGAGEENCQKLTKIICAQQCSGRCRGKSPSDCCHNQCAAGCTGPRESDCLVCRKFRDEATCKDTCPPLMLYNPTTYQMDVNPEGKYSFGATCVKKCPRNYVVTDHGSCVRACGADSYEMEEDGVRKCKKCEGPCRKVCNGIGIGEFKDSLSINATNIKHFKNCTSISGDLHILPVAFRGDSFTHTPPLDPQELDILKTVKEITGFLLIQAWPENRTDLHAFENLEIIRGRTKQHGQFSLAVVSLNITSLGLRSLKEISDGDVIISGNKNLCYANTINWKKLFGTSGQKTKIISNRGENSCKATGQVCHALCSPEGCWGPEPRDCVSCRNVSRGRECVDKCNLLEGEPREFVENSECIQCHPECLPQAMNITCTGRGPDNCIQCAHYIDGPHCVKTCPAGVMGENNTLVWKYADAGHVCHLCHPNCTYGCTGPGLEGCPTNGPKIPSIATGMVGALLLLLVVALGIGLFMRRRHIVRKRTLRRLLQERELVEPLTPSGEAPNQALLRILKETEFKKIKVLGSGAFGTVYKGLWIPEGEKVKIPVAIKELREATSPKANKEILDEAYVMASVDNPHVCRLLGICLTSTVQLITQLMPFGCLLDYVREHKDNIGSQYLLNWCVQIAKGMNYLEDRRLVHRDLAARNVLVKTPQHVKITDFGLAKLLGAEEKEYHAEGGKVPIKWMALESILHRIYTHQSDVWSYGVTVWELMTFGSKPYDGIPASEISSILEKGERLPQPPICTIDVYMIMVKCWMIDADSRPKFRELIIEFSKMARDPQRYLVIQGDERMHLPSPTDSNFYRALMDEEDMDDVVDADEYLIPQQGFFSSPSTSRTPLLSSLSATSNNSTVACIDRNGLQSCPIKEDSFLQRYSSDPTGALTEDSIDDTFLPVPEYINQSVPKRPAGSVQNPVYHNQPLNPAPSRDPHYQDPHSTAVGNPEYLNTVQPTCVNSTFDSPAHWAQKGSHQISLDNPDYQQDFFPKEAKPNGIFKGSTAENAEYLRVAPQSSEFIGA
Left-right determination factor 2 (Homo sapiens), sequence (O00292 whole entry, looked up): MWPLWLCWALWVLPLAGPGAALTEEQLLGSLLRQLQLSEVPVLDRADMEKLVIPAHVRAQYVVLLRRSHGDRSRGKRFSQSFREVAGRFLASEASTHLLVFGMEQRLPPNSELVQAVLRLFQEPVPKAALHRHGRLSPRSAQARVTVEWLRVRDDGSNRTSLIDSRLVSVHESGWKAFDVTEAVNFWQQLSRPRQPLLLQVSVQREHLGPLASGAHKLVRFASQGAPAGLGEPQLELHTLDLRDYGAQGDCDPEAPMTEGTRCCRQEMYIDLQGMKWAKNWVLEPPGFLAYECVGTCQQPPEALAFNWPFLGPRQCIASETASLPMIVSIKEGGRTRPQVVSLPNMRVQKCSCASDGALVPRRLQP
Follistatin-related protein 3 (Homo sapiens), sequence (O95633 whole entry, looked up): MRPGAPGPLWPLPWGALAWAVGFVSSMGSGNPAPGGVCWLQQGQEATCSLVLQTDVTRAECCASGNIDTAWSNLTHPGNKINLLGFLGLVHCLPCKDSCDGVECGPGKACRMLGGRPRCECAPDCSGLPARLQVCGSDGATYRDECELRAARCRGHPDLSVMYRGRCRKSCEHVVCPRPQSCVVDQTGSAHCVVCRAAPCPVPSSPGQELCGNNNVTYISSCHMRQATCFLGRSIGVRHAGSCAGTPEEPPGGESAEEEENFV

Consider `C=CCN(Cc1ccccc1)C(=O)C1N(CCCCCCO)C(=O)C2C(C(=O)O)C3C=CC21O3` (stereo not given), for which the composite z-score in assay [1] is 0.751 and 0.912; in [2], -0.0659 and -0.197; in assay [3], 0.991 and 0.926; in assay [5], -1.02 and -2.08; in assay [6], -0.973 and -1.08; in assay [7] it was -1.7 and -1.71. The composite z-score in assay [8] was -1.49 and -1.67; in assay [9] it was -1.79 and -4; in [10], -1.29 and -2.29; in assay [11], -0.352 and -1.02; in [13], -2.37 and -4.16; in [14] it was -0.326 and -0.505. In addition, the composite z-score was 0.498 and 0.722 in assay [15]; -0.219 and -0.332 in assay [16]; -0.0709 and -0.0035 in assay [17]; -0.0211 and -0.316 in assay [18]; 0.193 and 0.0816 in [19]; -1.13 and -1.12 in [20]. For the same molecule, the z-score is -0.679 (inactive) and -1.35 (inactive) in assay [4]; 0.0022 and 0.118 in [12].
With `COC(=O)CC=C[C@@H](C)[C@@H](CO)NS(=O)(=O)c1ccc(C)cc1`, the composite z-score was 0.266 and 0.348 in [1]; -0.393 and -0.371 in assay [2]; -0.591 and -0.895 in [3]; 0.394 and 0.774 in assay [5]; 0.635 and 0.827 in assay [6]; 0.667 and 0.395 in assay [7]. The composite z-score in assay [8] was 0.505 and 1.3; in assay [9] it was 0.998 and 0.71; in assay [10], 0.0232 and -0.0806; in assay [11], -0.314 and 0.755; in assay [13], 0.632 and 0.966; in [14], -0.442 and -0.343. Further, the composite z-score is -1.01 and -0.837 in assay [15]; -0.0405 and -0.0994 in assay [16]; -0.522 and 0.111 in [17]; -0.0503 and 0.0287 in assay [18]; -0.145 and 0.808 in [19]; -0.309 and 0.0211 in assay [20]. Moreover, the z-score was 0.538 (inactive) and -0.445 (inactive) in assay [4]; -0.465 and -0.0825 in assay [12].
On to `C=CCN(C(=O)C1N(C(C)(C)CO)C(=O)C2C(C(=O)O)C3C=CC21O3)c1ccc(OC)cc1` (stereo not given), for which the composite z-score was -0.138 and 0.012 in [1]; 0.0931 and -0.0192 in assay [2]; 1.23 and 1.02 in assay [3]; -0.966 and -2.03 in assay [5]; -0.751 and -1.28 in assay [6]; -1.84 and -1.43 in assay [7]. Moreover, the composite z-score in assay [8] is -2.02 and -2.33; in assay [9], -4.14 and -3.71; in assay [10] it was -1.01 and -5.89; in [11] it was -0.391 and -1.24; in assay [13], -2 and -4.13; in assay [14], -0.547 and -0.928. Besides, the composite z-score in assay [15] is 0.455 and -0.116; in assay [16], -0.256 and -0.116; in [17], 0.0611 and -0.283; in [18], 0.265 and -0.0827; in assay [19], 1.86 and -0.125; in assay [20], -2.34 and -2.48. Also, the z-score was -1.01 (inactive) and 0.0922 (inactive) in assay [4]; 1.82 and -0.0108 in [12].
On to `C=CCN(CCCC)C(=O)C(c1cccs1)N(C(=O)/C=C\C(=O)O)c1c(Cl)cccc1CO` (stereo not given), for which the composite z-score in [1] was 0.129 and 1.61; in assay [2], -0.0631 and -0.131; in assay [3], 1.25 and 0.906; in [5], -2.81 and -1.97; in assay [6] it was -0.944 and -0.892; in assay [7], -2.16 and -2.02. Moreover, the composite z-score in assay [8] was -1.44 and -2.65; in assay [9], -3.42 and -2.44; in [10] it was -3.52 and -2.04; in assay [11], -1.23 and -1.01; in assay [13] it was -3.75 and -3.83; in assay [14], -0.731 and -0.883. Also, the composite z-score in assay [15] was 0.215 and 0.584; in assay [16], -0.328 and -0.303; in assay [17] it was -0.0769 and -0.221; in assay [18] it was -0.0173 and -0.0409; in assay [19], -1.53 and -1.41; in assay [20] it was -1.09 and -1.15. For the same molecule, the z-score is 0.173 (inactive) and 0.771 (inactive) in assay [4]; -0.765 and -0.992 in [12].
With `COC(=O)C1=C(C)N(Cc2ccccc2)[C@]23O[C@](C(=O)OC)(C(=O)N2[C@@H]1c1ccccc1)[C@H]1C(=O)N(C)C(=O)[C@H]13`, the composite z-score in assay [1] was 0.626 and 0.336; in assay [2], 0.0479 and 0.177; in assay [3] it was -0.284 and -0.474; in assay [5] it was 0.408 and 0.827; in [6], 0.933 and 0.452; in [7], 0.473 and 0.427. Besides, the composite z-score is 0.645 and 0.82 in [8]; 0.415 and 0.942 in assay [9]; -0.338 and 0.137 in [10]; 0.866 and 0.534 in [11]; 1.15 and 0.687 in assay [13]; 0.949 and -0.202 in [14]. For the same molecule, the composite z-score is 0.29 and -0.107 in assay [15]; -0.16 and -0.0165 in assay [16]; -0.237 and 0.165 in assay [17]; -0.108 and -0.0008 in [18]; 0.384 and 0.73 in [19]; 0.0312 and -0.0037 in [20]. Further, the z-score is -1.03 (inactive) and -1.27 (inactive) in assay [4]; -1.01 and 0.238 in [12].
With `C=CCN(C(=O)C(c1cccs1)N(C(=O)/C=C\C(=O)O)c1c(Cl)cccc1CO)c1ccc(OC)cc1` (stereo not given), the composite z-score in assay [1] was 1.67 and 0.504; in assay [2], 0.218 and 1.01; in assay [3] it was 1.24 and 1.27; in assay [5], -1.5 and -1.19; in assay [6] it was -0.625 and -0.907; in assay [7] it was -2.29 and -1.02. Also, the composite z-score in [8] was -2.23 and -1.78; in assay [9], -4.06 and -2.06; in assay [10] it was -0.828 and -0.09; in assay [11], -0.523 and -0.539; in assay [13] it was -2.96 and -1.51; in assay [14], -0.0794 and -0.107. Also, the composite z-score in assay [15] is 1.06 and 0.804; in assay [16], -0.285 and -0.096; in assay [17], -0.0011 and 0.173; in assay [18] it was 0.709 and -0.0216; in assay [19] it was 1.81 and -0.188; in assay [20] it was -1.73 and -0.053. Besides, the z-score is -1.13 (inactive) and -0.482 (inactive) in [4]; -0.16 and -0.604 in assay [12].
